According to ChEMBL document CHEMBL1157539, “Thousands of chemical starting points for antimalarial lead identification” (Nature, 2010):

Test system: HepG2
Assay: GSK_TCMDC: Percent inhibition of human HepG2 cell line. Test compounds present at 10uM.
Type: functional

| Compound | Inhibition |
| --- | --- |
| CC(C)COc1ccc(C(O)C(CN2CCCCC2)c2ccccc2)cc1 (centres undefined) | 11% |
| COc1ccc2nc3cc(Cl)ccc3c(NCCCCN3CCNCC3)c2c1.Cl | 29% |
| COc1ccc2ncc(F)c(CCN3CC(O)C(CNCc4ccc5c(c4)OCCO5)C3)c2n1.Cl (centres undefined) | 18% |
| c1ccc(Oc2ccc(Nc3nc(NCCc4c[nH]cn4)nc(NC4CCCC4)n3)cc2)cc1 | 0% |
| N#Cc1cccc(NC(=O)Nc2cccc(-c3cccc(-c4nc5ccccc5[nH]4)c3)c2)c1 | 46% |
| CN(C(=O)Nc1ccc(C(F)(F)F)cc1)C1CCN(CCCCCNC(=O)/C=C/c2ccc(Cl)c(Cl)c2)CC1 | 57% |
| Cl.Nc1ccc(-c2nc3c(ccc4ccccc43)[nH]2)cc1 | 0% |
| CN(CCN)Cc1ccc(-c2ccc(-c3nc4cc(C(F)(F)F)ccc4[nH]3)s2)cc1.O=C(O)C(F)(F)F | 37% |
| O=C(/C=C/c1ccc(Cl)c(Cl)c1)NCCCCCCN1CCN(C(=O)Nc2ccc(Cl)c(C(F)(F)F)c2)CC1 | 47% |
| Cc1cc(O)nc(NC#N)n1 | 8% |
| COc1ccc(C(F)(F)F)cc1N1CCN(CCCCNC(=O)c2ccc(NC(=O)c3ccc(Cl)cc3)cc2)CC1 | 12% |
| O=C(Nc1cccc(C2=NCCN2)c1)Nc1cccc(C2=NCCN2)c1 [IMIDOCARB] | 16% |
| CN(C)CCNCc1ccc(-c2ccc3c(Nc4ccc(Oc5ccccc5)cc4)ccnc3c2)o1 | 19% |
| N#Cc1cccc(-c2nc(NCc3cccc(C(F)(F)F)c3)nn2-c2cccc(C(F)(F)F)c2)c1 | 12% |
